Among the data in PubChem BioAssay (NCATS) are Potency values, retold here.

Records with an inconclusive call do not appear. A call without a number means that no potency is given here. Active and inactive are the calls of the source. Calls follow the shape of the dose curve; as a rule, active = well fitted cell-killing curve with a large enough effect; inconclusive = small, poorly fitted or top-dose-only effect; inactive = flat fitted curve, though single readings scatter.
Potency is read from the fitted curve at half-maximal effect.

The assay is described as follows: Cell Viability - LYMP2-006 (AID 978). Also: nearly all actives have a fitted effect of over 60% in size. As to conditions: LYMP2-006 lymphoblastoid cell viability, qHTS; series mostly up to 92.2 µM. An excerpt: NIH Chemical Genomics Center [NCGC]
NIH Molecular Libraries Screening Centers Network [MLSCN]
National Institutes of Environmental Health Sciences [NIEHS]
National Toxicology Program [NTP]
We have developed a 1536-well cell-based assay for quantitative high throughput screening (qHTS) against a number of cell lines to determine in vitro cytotoxicity of small molecules. This particular assay uses a human lymphoblastoid cell line (LYMP2-006) purchased from Coriell Institute for Medical Research.
NCGC Assay Protocol Summary:
The CellTiter-Glo luminescent cell viability assay (Promega) is a homogeneous method to measure the number of viable cells in culture. The end point readout of this assay is based on quantitation of intracellular ATP, an indicator of metabolic activity, using the luciferase reaction. Luciferase catalyzes the oxidation of beetle Luciferin to oxyluciferin and light in the presence of ATP. The luminescent signal is proportional to amount of ATP present.
Using the CellTiter-Glo luminescent cell viability assay, the amount of cellular ATP was measured in the lymphoblastoid cell line with complete culture medium following compound treatment for 24 hours. The assay was performed in opaque white Kalypsys 1536-well plates. In the screen, tetraoctylammonium bromide was used as positive control. Library compounds were measured for their ability to cause acute toxicity in the cell line, as reflected by a decrease in intracellular ATP levels, in a concentration-dependent manner. […] AC50 values were determined from concentration-response data modeled with the standard Hill equation.
qHTS protocol for CellTiter Glo lymphoblastoid cellular assay
[Step] [Parameter] [Value] [Description]
1. Reagent; 5 uL; 2500 lymphoblastoid cells/well
2. Time; 5 hr; 37 C incubation
4. Controls; 23 nL; Tetraoctylammonium bromide 6.4pM to 92 uM
5. Time; 24 hr; 37 C incubation
6. Reagent; 5 uL; CellTiter Glo reagent
7. Time; 30 min; Room Temperature
8. Detection; Luminescence; Viewlux plate reader
Keywords: cell viability, cytotoxicity, lymphoblastoid cell line, luminescence, NTPHTS, NTPHTS_NCGC, NIEHS, DSSTox, MLSMR, MLSCN, NIH Roadmap, qHTS, NCGC
Take `CCNC(=S)NCC`: the Potency result was “inactive”.

Consider `CCCCC(CC)COC(=O)COc1ccc(Cl)cc1Cl` (stereo not given), for which the Potency entry was “inactive”.

Regarding `COc1ccc(C)cc1N`, the Potency result is “inactive”.

On to `CCCCOC(=O)COc1ccc(Cl)cc1Cl`, for which the Potency entry is “inactive”.

As for `Cc1c2ccccc2c(C)c2c1ccc1ccccc12`, the Potency result is “inactive”.

Consider `O=C(O)c1cc(N=Nc2ccc([N+](=O)[O-])cc2)ccc1O`, for which the Potency entry was “inactive”.

As to `O=C1OC(=O)c2ccccc21`, the Potency result was “inactive”.

Take `O=[N+]([O-])c1ccc(F)cc1F`: the Potency result is “inactive”.

Take `Nc1cnn([C@@H]2O[C@H](CO)[C@@H](O)[C@H]2O)c(=O)n1`: the Potency entry is “inactive”.

As for `Oc1ccc2c(c1)OCO2`, the Potency entry was “inactive”.

On to `NC(=O)c1ccc([N+](=O)[O-])cc1`, for which the Potency entry is “inactive”.

`C=CC1CO1` (stereo not given): the Potency entry was “inactive”.

Take `CC(C)COC(=O)COc1cc(Cl)c(Cl)cc1Cl`: the Potency result is “inactive”.

For `Nc1ccc(N=Nc2ccccc2)c(N)c1`, the Potency result is “inactive”.

Turning to `CC(C)OCC1CO1` (stereo not given), the Potency entry was “inactive”.

For the compound `Oc1cc(Cl)cc(Cl)c1Cl`, the Potency entry is “inactive”.

On to `OCC(CO)(CBr)CBr`, for which the Potency entry is “inactive”.

With `Nc1cc([N+](=O)[O-])ccc1O`, the Potency entry was “inactive”.

Regarding `c1ccc2ncccc2c1`, the Potency entry was “inactive”.

With `COc1ccc([N+](=O)[O-])cc1N`, the Potency entry is “inactive”.

As for `Nc1cc(C(=O)O)c(O)c(S(=O)(=O)O)c1`, the Potency entry was “inactive”.

As to `NC(=O)Nc1nc2ccccc2[nH]1`, the Potency entry was “inactive”.

`CCOc1ccc2nc(N)sc2c1`: the Potency entry is “inactive”.

With `CC(=O)OCc1ccc2c(c1)OCO2`, the Potency result is “inactive”.

Consider `CCCCCCc1ccc(-c2ccc(C#N)cc2)cc1`, for which the Potency result is “inactive”.

Turning to `COc1ccc(C(=O)Nc2ccccc2)cc1[N+](=O)[O-]`, the Potency entry was “inactive”.

Turning to `O=C(Cl)c1ccc([N+](=O)[O-])cc1`, the Potency result was “inactive”.

As for `c1ccc2c(c1)ccc1ccccc12`, the Potency entry is “inactive”.

Regarding `c1ccc(CSCc2ccccc2)cc1`, the Potency entry is “inactive”.

Regarding `CCCCCCN`, the Potency result is “inactive”.

In the case of `O=C(OCc1ccccc1)c1ccccc1O`, the Potency result is “inactive”.

For the compound `Oc1cc2c(cc1O)[C@H]1c3ccc(O)c(O)c3OC[C@@]1(O)C2`, the Potency was 39.8 µM (active).

For the compound `OC1CCCCC1`, the Potency entry is “inactive”.

In the case of `c1ccc(COCc2ccccc2)cc1`, the Potency entry is “inactive”.

`Cc1ccc(C(=O)O)cc1[N+](=O)[O-]`: the Potency entry is “inactive”.

As to `Oc1c(Cl)cc(Cl)c(Cl)c1Cl`, the Potency result is “inactive”.

Regarding `Cc1c(N)cccc1Cl`, the Potency entry was “inactive”.

With `CC1=C(/C=C/C(C)=C/C=C/C(C)=C/C=O)C(C)(C)CCC1`, the Potency was 63.1 µM (active).

Take `N=C1C=CC(=C(c2ccc(N)cc2)c2ccc(N)cc2)C=C1`: the Potency was 10 µM (active).

For `O=C(O)/C=C/c1ccc(/C=C/C(=O)O)cc1`, the Potency entry was “inactive”.
